Test results from PubChem BioAssay (Tox21).
Records with an inconclusive call do not appear. Entries that show only a call come without a potency. Unmarked numbers belong to inactive results. Active and inactive are the calls of the source. Calls follow the shape of the dose curve; as a rule, active = well fitted activation curve with a large enough effect in the repeat runs; inconclusive = weak or mixed curves; inactive = flat fitted curve, though single readings scatter.

Experiment: A CellTox Green Cytotoxicity Assay to monitor cytotoxicity in HEK293 cells - 16 hour (AID 1224888); also: nearly all actives have a fitted effect of over 35% in size
Conditions: CellTox Green fluorescence; series mostly up to 76.8 µM
Method in brief: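 Read-out: fluorescence of a cell-impermeant cyanine dye staining DNA of dead cells, proportional to cytotoxicity. HEK293, 600 cells/well with reagent, compound (23 nL DMSO) added after 5 h; reads at 0, 8, 16, 24, 32, 40 h.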

| Compound | Potency | activity change |
| --- | --- | --- |
| c1ccccc1 | inactive |  |
| Cc1ccccc1C(=O)N1CC/C(=N\OS(=O)(=O)O)c2ccc(Cl)cc21 | inactive |  |
| C[CH2][Ge]([Cl])([CH2]C)[CH2]C | inactive |  |
| CCOC(=O)CC#N | inactive |  |
| CCOc1ccc(NC(=O)OC(C)C)cc1OCC | inactive |  |
| OC(CCN1CCCCC1)(c1ccccc1)c1ccccc1 | inactive |  |
| C[N+](C)(C)CC(O)CCl (configuration not stated) | inactive |  |
| CCCCCCCC/C=C\CCCCCCCC(=O)OC[C@@H](O)[C@H]1OC[C@H](O)[C@H]1O | inactive |  |
| CCCCCCCCOC(C)=O | inactive |  |
| O=C(O)c1ccc(OCCN2CCCCC2)cc1 | inactive |  |
| FC(F)(F)c1ccc(Cl)cc1Cl | inactive |  |
| COC(=O)CCC(=O)O | inactive |  |
| NS(=O)(=O)c1cc2c(cc1Cl)NC(CC1CCCC1)NS2(=O)=O (configuration not stated) | inactive |  |
| CC(C)COC(=O)CCCCC(=O)OCC(C)C | inactive |  |
| CC(C)COC(=O)/C=C/c1ccccc1 | inactive |  |
| CC1(N)CCC(C(C)(C)N)CC1 (configuration not stated) | inactive |  |
| O=S1(=O)CCCC1 | inactive |  |
| CC1CCC(C(C)(C)S)C(=O)C1 (configuration not stated) | inactive |  |
| CCNC(=O)/C=C/c1cccc(Br)c1 | inactive |  |

| Compound | Potency | activity change |
| --- | --- | --- |
| C=COCCOCCOC=C | inactive |  |
| COc1cc(C=O)ccc1OC(=O)C(C)C | inactive |  |
| CCOC(=O)CCc1ccccc1 | inactive |  |
| Cc1nc(C)nc(N2C[C@@H](C)N(c3ccnc([C@@H](C)O)n3)[C@@H](C)C2)n1 | inactive |  |
| NS(=O)(=O)c1ccc(Cl)c(S(N)(=O)=O)c1 | inactive |  |
| CCCCCCCC[Si](OCC)(OCC)OCC | inactive |  |
| O=C(c1ccc2c(c1)C(=O)OC2=O)c1ccc2c(c1)C(=O)OC2=O | inactive |  |
| C=CC(C)(O)CC/C=C(\C)CC (configuration not stated) | inactive |  |
| O=C(Nc1cccc(C2=NCCN2)c1)Nc1cccc(C2=NCCN2)c1 |  | -6.11% [at 15.8 µM, hits give high values] |
| CC(C)=CC(C)(C)C | inactive |  |
| O=CN1CCOCC1 | inactive |  |
| C[C@@H]1C[C@H]2[C@@H]3C[C@H](F)C4=CC(=O)C=C[C@]4(C)[C@@]3(F)[C@@H](O)C[C@]2(C)[C@@]1(O)C(=O)CO | inactive |  |
| Cc1c(C(C)C)c(=O)n(-c2ccccc2)n1C | inactive |  |
| CC(C)CCC(=O)CCC(C)C | inactive |  |
| C=C(C)C(=O)OC | inactive |  |
| N#CCCOCCOCCC#N | inactive |  |
| CC(C)(C)c1ccc(C=O)cc1 | inactive |  |
| CCN(Cc1cccc(S(=O)(=O)O)c1)c1ccccc1 | inactive |  |
